Some compounds were tested as several samples or in several runs, with calls that do not always agree. The source made the active and inactive calls. Rule for the calls: active = hit-call score of the fitted dose curve at least 0.9, where 1 is the maximum; inactive = score below 0.9.

Assay [1] can be described thus: BSK_MyoF_SRB: Viability Assessment in the BioMAP Diversity Plus: MyoF Assay (AID 2284267).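 Note: total protein by SRB absorbance in parallel cultures as cytotoxicity measure; cells assessed 24 h after compound addition.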 The following applies: primary human lung fibroblasts. The method, boiled down:
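Lung fibroblast cultures, 24 h post-dose; fix 10% TCA, stain 0.1% SRB, read 560 nm. Signal = total protein as cytotoxicity measure; fitted relative to DMSO negative control.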

Read-out in assay [2]: Matrix Metallopeptidase 1 (MMP1), MMP1 (gene 4312)
Briefly: BSK_MyoF_MMP1: BioMAP Diversity Plus: MyoF Assay for Matrix Metallopeptidase 1 (MMP1) Biomarker Activity (AID 2284268). The settings on record: primary human lung fibroblasts. The method, boiled down:
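MMP1 measured by ELISA 24 h after dosing primary human lung fibroblasts; cytotoxicity checked in parallel cultures by sulforhodamine B total-protein staining read at 560 nm.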

Read-out in assay [3]: TIMP metallopeptidase inhibitor 1 (TIMP1), TIMP1 (gene 7076)
The experiment in a line: BSK_MyoF_TIMP1: BioMAP Diversity Plus: MyoF Assay for TIMP metallopeptidase inhibitor 1 (TIMP1) Biomarker Activity (AID 2284269). The settings on record: primary human lung fibroblasts. The gist of the method: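 Fibroblasts from human lung are dosed with chemical, cultured 24 h, and assayed for TIMP-1 by ELISA. Increases over the DMSO baseline are scored, with SRB total-protein staining run in parallel for cytotoxicity.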

Read-out in assay [4]: Matrix Metallopeptidase 1 (MMP1), MMP1 (gene 4312)
The experiment in a line: BSK_BF4T_MMP1: BioMAP Diversity Plus: BF4T Assay for Matrix Metallopeptidase 1 (MMP1) Biomarker Activity (AID 2284270). The settings on record: primary human bronchial epithelial cells with fibroblasts. The gist of the method: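 MMP-1 quantified by ELISA in primary human bronchial epithelial/dermal fibroblast co-cultures, 24 hours post-dosing, with DMSO as baseline; parallel sulforhodamine B staining (560 nm) tracks overt cytotoxicity.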

Read-out in assay [5]: Matrix Metallopeptidase 3 (MMP3), MMP3 (gene 4314)
The experiment in a line: BSK_BF4T_MMP3: BioMAP Diversity Plus: BF4T Assay for Matrix Metallopeptidase 3 (MMP3) Biomarker Activity (AID 2284271). The following applies: primary human bronchial epithelial cells with fibroblasts. The method, boiled down: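 MMP-3 level read by ELISA after 24 h chemical exposure of bronchial epithelial cell/dermal fibroblast co-cultures, fitted upward relative to DMSO. Parallel cultures stained with 0.1% SRB after TCA fixation gauge overt cytotoxicity.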

Read-out in assay [6]: Tissue plasminogen activator (tPA), PLAT (gene 5327)
Briefly: BSK_BF4T_tPA: BioMAP Diversity Plus: BF4T Assay for Tissue plasminogen activator (tPA) Biomarker Activity (AID 2284272). The settings on record: primary human bronchial epithelial cells with fibroblasts. The method, boiled down: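 tPA level quantified by ELISA at 24 h post-treatment in bronchial epithelial/dermal fibroblast co-cultures, gain of signal scored against DMSO baseline. Parallel cultures stained with 0.1% SRB (560 nm) to flag overt cytotoxicity.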

Read-out in assay [7]: Plasminogen Activator Inhibitor-1 (PAI1), SERPINE1 (gene 5054)
Briefly: BSK_BF4T_PAI1: BioMAP Diversity Plus: BF4T Assay for Plasminogen Activator Inhibitor-1 (PAI1) Biomarker Activity (AID 2284273). The settings on record: primary human bronchial epithelial cells with fibroblasts. The method, boiled down:
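PAI-1 levels quantified by ELISA 24 h post-dosing in bronchial epithelial cell plus dermal fibroblast cultures. Signal gain referenced to DMSO baseline. Sulforhodamine B total-protein staining of parallel wells checked cytotoxicity.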

Assay [8] can be described thus: BSK_BF4T_SRB: Viability Assessment in the BioMAP Diversity Plus: BF4T Assay (AID 2284274). The following applies: primary human bronchial epithelial cells with fibroblasts. The gist of the method: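 Cytotoxicity measured as total protein: cells fixed with 10% TCA, stained with 0.1% SRB, read at 560 nm. Bronchial epithelial/dermal fibroblast co-culture, 24 h after dosing, with positive-direction fitting relative to DMSO.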

Read-out in assay [9]: urokinase Plasminogen Activator (uPA), PLAU (gene 5328)
Briefly: BSK_BF4T_uPA: BioMAP Diversity Plus: BF4T Assay for urokinase Plasminogen Activator (uPA) Biomarker Activity (AID 2284275). The settings on record: primary human bronchial epithelial cells with fibroblasts. The method, boiled down: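 uPA levels measured by ELISA at 24 hours in BF4T cultures (bronchial epithelial cells plus dermal fibroblasts) and compared with DMSO; cytotoxicity tracked in parallel cultures by sulforhodamine B staining.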

Read-out in assay [10]: Matrix Metallopeptidase 9 (MMP9), MMP9 (gene 4318)
Briefly: BSK_BF4T_MMP9: BioMAP Diversity Plus: BF4T Assay for Matrix Metallopeptidase 9 (MMP9) Biomarker Activity (AID 2284276). The settings on record: primary human bronchial epithelial cells with fibroblasts. The method, boiled down:
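MMP-9 levels were measured by ELISA after 24 h exposure of bronchial epithelial cell/dermal fibroblast co-cultures, with DMSO as baseline. Parallel cultures were stained with 0.1% SRB after TCA fixation, read at 560 nm, to flag overt cytotoxicity.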

Read-out in assay [11]: Interleukin-8 (IL8), CXCL8 (gene 3576)
The experiment in a line: BSK_IMphg_IL8: BioMAP Diversity Plus: IMphg Assay for Interleukin-8 (IL8) Biomarker Activity (AID 2284277). The following applies: primary human endothelial cells with macrophages. The gist of the method: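 IL-8 levels were measured by ELISA 24 h after dosing in primary human venular endothelial cell–macrophage cultures, referenced to DMSO; parallel SRB staining monitored overt cytotoxicity.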

Read-out in assay [12]: Intercellular Adhesion Molecule 1 (ICAM1), ICAM1 (gene 3383)
Briefly: BSK_BE3C_ICAM1: BioMAP Diversity Plus: BE3C Assay for Intercellular Adhesion Molecule 1 (ICAM1) Biomarker Activity (AID 2284278).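 Note: cell-surface ICAM-1 protein level quantified by ELISA.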 The settings on record: primary human bronchial epithelial cells. The method, boiled down:
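ELISA read-out of ICAM-1 on human lung bronchial epithelial primary cells, 24 h post-dosing; positive-direction curve fit, DMSO = baseline. SRB total-protein staining of parallel cultures flagged overt cytotoxicity.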

Read-out in assay [13]: Interferon-inducible T-cell alpha chemoattractant (ITAC), CXCL11 (gene 6373)
Briefly: BSK_BE3C_ITAC: BioMAP Diversity Plus: BE3C Assay for Interferon-inducible T-cell alpha chemoattractant (ITAC) Biomarker Activity (AID 2284279). The following applies: primary human bronchial epithelial cells. The gist of the method:
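BE3C cells (human primary bronchial epithelium), 24 h compound exposure, I-TAC by ELISA, DMSO = negative control/baseline, positive fitting direction.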

Read-out in assay [14]: Interleukin-8 (IL8), CXCL8 (gene 3576)
The experiment in a line: BSK_BE3C_IL8: BioMAP Diversity Plus: BE3C Assay for Interleukin-8 (IL8) Biomarker Activity (AID 2284280). The settings on record: primary human bronchial epithelial cells. The gist of the method:
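Measured at 24 h after treatment, IL-8 from human primary bronchial epithelial cells is determined by ELISA, and the response is modelled as increasing relative to DMSO negative control.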

Read-out in assay [15]: Epidermal growth factor receptor (EGFR), EGFR (gene 1956)
The experiment in a line: BSK_BE3C_EGFR: BioMAP Diversity Plus: BE3C Assay for Epidermal growth factor receptor (EGFR) Biomarker Activity (AID 2284281). The following applies: primary human bronchial epithelial cells. The gist of the method:
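Measured 24 h after dosing in primary human bronchial epithelial cultures, EGFR was read by ELISA; gain of signal over DMSO control defined activity.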

Read-out in another assay: KRT18 (gene 3875)
The experiment in a line: BSK_BE3C_Keratin818: BioMAP Diversity Plus: BE3C Assay for Keratin 818 Biomarker Activity (AID 2284282). The following applies: primary human bronchial epithelial cells. The gist of the method:
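ELISA read-out of Keratin 8/18 in BE3C human bronchial epithelial cultures, 24 h post-dosing; positive-direction fit vs DMSO baseline.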

Read-out in assay [16]: Matrix Metallopeptidase 9 (MMP9), MMP9 (gene 4318)
Briefly: BSK_BE3C_MMP9: BioMAP Diversity Plus: BE3C Assay for Matrix Metallopeptidase 9 (MMP9) Biomarker Activity (AID 2284283). The settings on record: primary human bronchial epithelial cells. The gist of the method: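 Cells were dosed, incubated 24 h, then assayed for MMP-9 by ELISA; activity was fitted upward against DMSO. The system used human lung primary bronchial epithelial cells, with SRB total-protein staining run alongside for cytotoxicity.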

Read-out in assay [17]: Plasminogen activator inhibitor-1 (PAI1), SERPINE1 (gene 5054)
Briefly: BSK_CASM3C_PAI1: BioMAP Diversity Plus: CASM3C Assay for Plasminogen activator inhibitor-1 (PAI1) Biomarker Activity (AID 2284284). The following applies: primary human coronary artery smooth muscle cells.

Read-out in assay [18]: Monocyte Chemoattractant Protein-1 (MCP1), CCL2 (gene 6347)
Briefly: BSK_hDFCGF_MCP1: BioMAP Diversity Plus: hDFCGF Assay for Monocyte Chemoattractant Protein-1 (MCP1) Biomarker Activity (AID 2284285). The settings on record: primary human foreskin fibroblasts. The method, boiled down:
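MCP-1 ELISA readout was taken 24 hours after dosing primary human dermal fibroblasts in the hDFCGF system, with DMSO as baseline. Parallel sulforhodamine B staining of total protein tracked overt cytotoxicity.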

Read-out in assay [19]: Vascular cell adhesion molecule 1 (VCAM1), VCAM1 (gene 7412)
Briefly: BSK_IMphg_VCAM1: BioMAP Diversity Plus: IMphg Assay for Vascular cell adhesion molecule 1 (VCAM1) Biomarker Activity (AID 2284286). The settings on record: primary human endothelial cells with macrophages. The gist of the method:
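ELISA read-out of VCAM-1 on venular endothelial cell/macrophage co-cultures at 24 h post-treatment, with DMSO as baseline and positive-direction fitting. Parallel sulforhodamine B total-protein staining (560 nm) served as the overt cytotoxicity measure.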

As a reminder, the AC50 is the concentration at which the activity in the assay is half-maximal. As to `Cn1cnc([N+](=O)[O-])c1Sc1ncnc2nc[nH]c12`, the outcome in assay [1], in [2], in assay [3], in [4], in assay [5] and in assay [6] was inactive. Further, the outcome in [7], in assay [8], in [9], in assay [10], in assay [11] and in assay [12] was inactive. In addition, the result (in assay [13]; in assay [14]; in assay [15]; in the assay with KRT18 (gene 3875); in [16]; in assay [17]) was inactive. Also, the result in assay [18] and in assay [19] was inactive. Besides, the AC50 was 7.93 µM (active) in assay [6] and 9.14 µM (active) in [19].

The values above are taken from PubChem BioAssay (EPA / NIEHS).
